The results in this text go back to PubChem BioAssay (NCATS).

Each structure is given as a SMILES string. Inconclusive results are not listed. A call without a number means that no potency is given here. Calls of active or inactive are those of the source. Calls follow the shape of the dose curve; as a rule, active = well fitted curve in the direction sought with a large enough effect; inconclusive = small, poorly fitted or top-dose-only effect, or another doubt; inactive = no such curve, though single readings can be large; an effect the other way counts as inactive or inconclusive.

The first test is described as follows: HepG2 cells viability qHTS for Zika virus inhibitors (AID 1347168). The settings on record: Zika counter-screen; series mostly up to 45.9 µM. The method in brief:
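To flag cytotoxic protease inhibitors, viability is measured by ATP-dependent luminescence (CellTiter Glo) after cells attached overnight receive compound for 24 to 48 hours in DMEM with 4% FBS.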
Background: qHTS replaces the single test concentration by a dilution series.
As for `CC[C@H](C)[C@H]1O[C@]2(C=C[C@@H]1C)C[C@@H]1C[C@@H](C/C=C(\C)[C@@H](O[C@H]3C[C@H](OC)[C@@H](O[C@H]4C[C@H](OC)[C@@H](O)[C@H](C)O4)[C@H](C)O3)[C@@H](C)/C=C/C=C3\CO[C@@H]4[C@H](O)C(C)=C[C@@H](C(=O)O1)[C@]34O)O2`, the outcome was inactive.

On to `C[C@@H]1[C@@H]2Cc3ccc(O)cc3[C@@]1(C)CCN2CC1CC1`, for which the call was inactive.

Take `O=c1ccc2[nH]cc(C3=CCNCC3)c2[nH]1`: the compound was called inactive.

A short description of another test: Tertiary RLuc qRT-PCR qHTS assay for Zika virus inhibitors (AID 1347169). Also: nearly all actives have a fitted effect of over 55% in size. Also: potency is read from the fitted curve at half-maximal effect. As to activity change, negative = inhibition: top concentration of the series differs between compounds. The note with it: infected Vero cells, reporter luminescence, 48-72 h; series mostly up to 45.9 µM. The method in brief: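 Vero, 1,000 cells/well, o/n 37 C; cpd pinned in DMSO; ZIKV-RLuc Cambodian, MOI 1-2, 48-72 h 37 C; live-cell RLuc substrate, lum read at 1-1.5 h.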
For `O=C1OC2(c3cc(Br)c(O)cc3Oc3c2cc(Br)c(O)[c]3[Hg])c2ccccc21` (stereo unspecified), the activity change, negative = inhibition is -7.05% [at 0.566 µM] (inactive).

`CC[C@H](C)[C@H]1O[C@]2(C=C[C@@H]1C)C[C@@H]1C[C@@H](C/C=C(\C)[C@@H](O[C@H]3C[C@H](OC)[C@@H](O[C@H]4C[C@H](OC)[C@@H](O)[C@H](C)O4)[C@H](C)O3)[C@@H](C)/C=C/C=C3\CO[C@@H]4[C@H](O)C(C)=C[C@@H](C(=O)O1)[C@]34O)O2`: the Potency was 20.8 µM (active).

`Oc1cc(Cl)c(Cl)cc1Cl`: the activity change, negative = inhibition is -13.8% [at 5.25 µM] (inactive).

On to `CCN1CC2(COC)C3[C@@H](OC)C4C1C3(C1C[C@]3(O)[C@H](OC(=O)c5ccccc5)C1[C@]4(OC(C)=O)[C@@H](O)[C@@H]3OC)[C@H](OC)C[C@H]2O` (stereo partly specified), for which the Potency entry is “inactive”.

Turning to `C[C@@H]1[C@@H]2Cc3ccc(O)cc3[C@@]1(C)CCN2CC1CC1`, the Potency entry was “inactive”.

Turning to `COC(=O)C1(C)CCC(O)C2(C)c3cc(O)c(C(C)C)cc3C(O)C(OC(C)=O)C12` (stereo unspecified), the Potency entry was “inactive”.

`COc1c(C(C)C)cc2c(c1O)[C@@]1(C(=O)O)CCCC(C)(C)C1CC2` (stereo partly specified): the Potency result is “inactive”.

`O=c1ccc2[nH]cc(C3=CCNCC3)c2[nH]1`: the Potency entry is “inactive”.
